# High-throughput results from PubChem.
# A selection: hits, their analogues and other compounds. The true share with any hit is near 0.44%.
# EPAC1 antag = antagonists of human EPAC1. O95398. EPAC1 GEF assay, Rap1b-BODIPY-GDP exchange fluorescence. Potency, µM (titrated, usually from 115 µM), hits mostly inhibitors. hit rate 0.14% among 360,000; further: nearly all actives have a fitted effect of over 50% in size
# EPAC2 antagonist = antagonists of human EPAC2; EPAC2 GEF exchange of Rap1B-BODIPY-GDP, fluorescence; Potency, µM (titrated, usually from 114 µM), actives largely listed as inhibitors; hit rate 0.18% among 360,000; further: nearly all actives have a fitted effect of over 45% in size
# EPAC1 ag = agonists of human EPAC1; O95398; EPAC1 agonist qHTS, biochemical assay; response scale: 100% = response to 6.5 mM cAMP; Potency, µM (highest dose often 154 µM), most hits filed as activators; hit rate 0.073% among 360,000; AID 720707; further: nearly all actives have a fitted effect of over 60% in size
#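 EPAC1 100 nM, Rap1B–BODIPY-GDP 250 nM, unlabeled GDP 50 uM; compound titration; 5 min RT; kinetic read ex480/em540 at 5-min intervals ×30 min; data normalized to 6.5 mM cAMP agonist control.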
# USP1-UAF1 inh = blocks the human USP1/UAF1 deubiquitinase complex. recombinant USP1/UAF1, Ub-Rhodamine cleavage fluorescence. hit rate 0.23% among 390,000. O94782. Potency, µM (doses to about 57.1 µM), actives largely listed as inhibitors. AID 743255; further: nearly all actives have a fitted effect of over 60% in size
# Target sequence (O94782 whole entry, looked up): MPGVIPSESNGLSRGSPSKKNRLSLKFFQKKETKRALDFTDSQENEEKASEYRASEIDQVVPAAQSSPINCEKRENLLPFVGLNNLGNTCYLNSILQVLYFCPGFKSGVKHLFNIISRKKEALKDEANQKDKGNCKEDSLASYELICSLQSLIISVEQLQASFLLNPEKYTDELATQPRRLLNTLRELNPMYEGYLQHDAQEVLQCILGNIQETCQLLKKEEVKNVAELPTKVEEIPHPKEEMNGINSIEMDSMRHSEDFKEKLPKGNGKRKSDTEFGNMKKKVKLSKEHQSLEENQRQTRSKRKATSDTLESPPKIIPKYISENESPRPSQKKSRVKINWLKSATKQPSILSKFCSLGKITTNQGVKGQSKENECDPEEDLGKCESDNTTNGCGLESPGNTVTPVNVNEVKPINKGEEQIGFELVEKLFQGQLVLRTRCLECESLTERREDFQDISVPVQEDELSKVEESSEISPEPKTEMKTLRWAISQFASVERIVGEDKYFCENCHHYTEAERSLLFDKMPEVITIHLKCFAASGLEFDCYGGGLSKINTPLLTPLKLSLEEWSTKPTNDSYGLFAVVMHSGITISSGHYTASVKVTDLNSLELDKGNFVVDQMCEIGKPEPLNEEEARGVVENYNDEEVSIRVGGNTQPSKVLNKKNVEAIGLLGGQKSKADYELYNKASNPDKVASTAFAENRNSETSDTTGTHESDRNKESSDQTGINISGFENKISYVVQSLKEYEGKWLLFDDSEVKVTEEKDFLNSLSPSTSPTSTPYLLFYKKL
#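 In this screen, compounds sit with the deubiquitinase complex (1nM) for 15 min at room temperature before Ub-Rho is added at 150nM final. Fluorescence rise is then followed for 6 reads every 60 seconds.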
# EPAC2 agonist = activates human EPAC2 exchange factor; hit rate 0.079% among 360,000; AID 720711; Potency, µM (highest dose often 154 µM), actives largely listed as activators; EPAC2 activation, biochemical qHTS; response scale: 100% = 6.5 mM cAMP response; further: nearly all actives have a fitted effect of over 50% in size
#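 Guanine nucleotide exchange by EPAC2 is measured as reduced fluorescence of BODIPY-GDP once it is released from 250 nM Rap1B. Plates are read kinetically for 30 min at room temperature; results are scaled to 6.5 mM cAMP.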
# A number is an active result; 0 = inactive; ? = inconclusive; - = no result given. The call rests on the fitted dose curve; in most records, active means well fitted curve in the direction sought with a large enough effect; inconclusive means small, poorly fitted or top-dose-only effect, or another doubt; inactive means no such curve, though single readings can be large; an effect the other way counts as inactive or inconclusive.
SMILES,EPAC1 antag,EPAC2 antagonist,EPAC1 ag,USP1-UAF1 inh,EPAC2 agonist
CCCSc1nc(C)cc(C)c1S(=O)(=O)c1ccccc1C,?,10µM,0,0,0
COc1cc2c3nnc(-c4ccc(F)cc4)c-3cn(Cc3cccc(F)c3)c2cc1OC,?,0,0,?,0
Cc1cccc(C(=O)NCC(c2ccc3c(c2)OCO3)N2CCN(c3ccccc3F)CC2)c1 (configuration not stated),-,-,-,0,-
CN(CC(=O)Nc1ccccc1C(F)(F)F)C(=O)c1cc(-c2cccs2)nn1-c1ccccc1,0,0,112µM,0,0
Cc1ccc2nc(/C(C#N)=C/c3ccc(-c4ccccc4C(=O)O)o3)[nH]c2c1,0,0,0,32µM,0
CC1CCN(c2ccc3c(c2)S(=O)(=O)c2cccc(C(=O)NC[C@@H]4CCCO4)c2C3=O)CC1,0,0,0,?,112µM
c1ccc(NN(Cc2cnccn2)c2ccccc2)cc1,0,?,0,0,0
Nc1ccc2nc3c(=O)n(CCc4ccccc4)c(=O)[nH]c3nc2c1,0,0,112µM,16µM,63µM
CCOC(=O)c1c(C)sc(-c2c(-c3cc(C)ccc3C)[nH]c3c2c(=O)[nH]c(=O)n3C)c1O,-,-,-,25µM,-
Cn1c(=O)c2c(-c3ccccc3)n3c(c2n(C)c1=O)C(c1ccccc1[N+](=O)[O-])Nc1ccccc1-3 (configuration not stated),-,-,-,0,-
N#Cc1cc(C(=O)c2cc(F)ccc2O)cn(-c2nccs2)c1=O,0,0,?,25.1µM,112µM
COc1cc(OC)c(NC2=CC(=O)C(=O)c3ccccc32)cc1Cl,0,0,0,18µM,0
COC(=O)CCC(=O)OC1(C)C(=O)C2=CN(CC3CC3)C(c3ccc(OC)cc3)=CC2=C(Br)C1=O (configuration not stated),0,0,0,32µM,0
CN(CC(=O)Nc1ccc(F)cc1)C(=O)COC(=O)C1CCN(c2ccc(C(F)(F)F)cn2)CC1,0,0,100µM,0,0
O=C1NNC(c2ccccc2)=N/C1=C\c1ccccc1Cl,39.8µM,?,0,17.8µM,0
O=C1N=c2ccccc2=C1c1sc(Nc2ccc(O)cc2)nc1O,44.7µM,0,0,0,0
CCOC(=O)[C@]12CCCC=C1N(CCC1=CCCCC1)C(=O)[C@H](CC(=O)NCc1cccs1)C2,0,0,0,-,0
O=[N+]([O-])c1ccc(COc2cccc(CNc3ccc(F)cc3)c2)cc1,0,0,0,0,0
O=C1OC(C(=O)Nc2cc(C(F)(F)F)ccc2Cl)Cc2ccccc21 (configuration not stated),-,-,-,0,-
COc1cc(OC)c(OC)cc1/C=C1\CC(C)C/C(=C\c2cc(OC)c(OC)cc2OC)C1=O (configuration not stated),0,0,0,35.5µM,0
COCCn1c(-c2ccc(Br)cc2)csc1=Nc1cccnc1,0,45µM,0,0,0
O=C(N/N=C/c1ccc(Cl)cc1Cl)c1ccncc1,0,0,0,0,0
CCCN1C(=O)c2ccccc2NC1c1ccc(Cl)c(Cl)c1 (configuration not stated),0,28µM,0,0,0
COc1ccc(-n2c(=O)c3ccccc3n(Cc3cccc(C)c3)c2=O)cc1,-,-,-,0,-
COc1ccc(CCNC(=O)c2cc3n(n2)CCCN(Cc2ccc(C)cc2)C3=O)cc1OC,-,-,-,0,-
SMILES,EPAC1 antag,EPAC2 antagonist,EPAC1 ag,USP1-UAF1 inh,EPAC2 agonist
CS(=O)(=O)c1ccc(C(=O)OCc2nnc(-c3ccccc3)o2)cc1[N+](=O)[O-],89.1µM,0,0,0,0
CCOc1ccccc1CNCc1c(C(=O)O)c(C)n(Cc2ccc(Cl)cc2)c1C,-,-,-,0,-
CC(=O)Nc1ccc(NC2=C(Cl)C(=O)c3ccccc3C2=O)cc1,0,0,0,?,0
Oc1ccc(NCc2cccc(OCc3ccccc3)c2)cc1,32µM,?,0,?,0
Cc1c2cnn(CC(=O)NC(C)C)c(=O)c2c(C)n1Cc1cccc(Cl)c1,-,-,-,0,-
O=c1[nH]nc(CNc2ccc(C(F)(F)F)cc2)c2ccccc12,0,0,0,0,0
O=C1/C(=C/c2cccs2)CCC/C1=C\c1cccs1,0,0,0,0,0
O=C1NC(=S)SC1=Cc1ccc(Cl)cc1,?,50µM,0,0,0
